# Data reported in PubChem BioAssay (NCATS).
# Records with an inconclusive call do not appear. Where a call stands in place of a potency, no number is given. Calls of active or inactive are those of the source. Calls come from the whole dose curve; as a rule, active = well fitted cell-killing curve with a large enough effect; inconclusive = small, poorly fitted or top-dose-only effect, or effect the other way; inactive = no such curve, though single readings can be large or run the other way.
# Test: qHTS assay to identify small molecule inhibitors of chordoma cells - UCH-1 (AID 1259355); note: nearly all actives have a fitted effect of over 55% in size
# Details: UCH-1 chordoma viability, CellTiter-Glo, 48 h, combination, with auranofin plus four topoisomerase inhibitors; series mostly up to 46.1 µM
# Text: NIH Chemical Genomics Center [NCGC]
# Chordoma is a rare and slow growing tumor that can occur anywhere along the spine, from the base of the skull to the tailbone. Current treatment options for chordoma is surgery and radiation therapy for those who are not candidates for surgery. But chordomas tend to return in the same location or surrounding areas of the original tumor after surgery and/or radiation. Chemotherapy can slow down the progression of the tumor. As chordoma is slow growing, the general cytotoxic agents that kill fast growing cells are ineffective, and some patients have been reported to respond to molecularly targeted drugs.
# NCATS Pharmaceutical Collection (NPC) containing approximately 3000 clinically approved and investigational drugs were used to screen at 15 concentrations in a chordoma cell lines, UCH-1, to identify small molecule compounds that can inhibit chordoma cell growth.
# NCGC Assay Protocol Summary:
# Human chordoma cell line UCH-1 was dispensed at 800 per well in 4uL of culture medium into white solid bottom 1536-well plates (Corning Life Sciences, Corning, NY) using a Multidrop Combi (Thermo Scientific, Waltham, MA) dispenser. The assay plates were incubated at 37 C and 5% CO2 for an overnight, and then 23nL of compounds dissolved in DMSO and positive control were transferred using a Pintool station (Wako, San Diego, CA). Compound treatment was followed by the addition of 1uL of the combination compounds (1uM Auranofin, 500nM each of Camptothecin, Doxorubicin, Rubitecan, and Topotecan) and assay medium to each well of the assay plates using Flying Reagent Dispenser (FRD, Aurora Discovery, San Diego, CA). The assay plates were incubated at 37 C and 5% CO2 for 48hr. Then 5uL of CellTiter-Glo reagent (Promega Corporation, Madison, WI) was added to each well of the assay plates using FRD. After 30min incubation at room temperature, the luminescence signal was quantified using a ViewLux plate reader (PerkinElmer, Shelton, CT).
# Potency is the fitted concentration of half-maximal effect.
row,Compound,Potency
1,CC1=C[C@H](O)CC(C)(C)[C@H]1/C=C/C(C)=C/C=C/C(C)=C/C=C/C=C(C)/C=C/C=C(C)/C=C/C1=C(C)C[C@@H](O)CC1(C)C,inactive
2,O=C(O)Cc1cc(I)c(Oc2ccc(O)c(I)c2)c(I)c1,inactive
3,CC(CNC(=O)c1cccnc1)NC(=O)c1cccnc1 (stereo not given),inactive
4,CC(C)[C@@H]1CC[C@@H](C)C[C@H]1OC(=O)c1ccccc1O,inactive
5,Nc1nc2c(c(=O)[nH]1)N(C=O)C(CNc1ccc(C(=O)N[C@@H](CCC(=O)O)C(=O)O)cc1)CN2 (stereo not given in full),inactive
6,CC[C@@H](C)[C@H](N)C(=O)O,inactive
7,C=CC1=C(C(=O)O)N2C(=O)[C@@H](NC(=O)/C(=N/OCC(=O)O)c3csc(N)n3)[C@H]2SC1 (stereo in doubt),inactive
8,NC(=O)c1cc[n+](CC2=C(C(=O)O)N3C(=O)[C@@H](NC(=O)C(c4ccccc4)S(=O)(=O)[O-])[C@H]3SC2)cc1 (stereo not given in full),inactive
9,CCCCCCCCCCCCCCCCCC[N+](C)(C)CCC[Si](OC)(OC)OC,inactive
10,CN[C@@H]1[C@@H](O[C@H]2O[C@H](CO)[C@@H](N)[C@H](O)[C@H]2O)O[C@H]2C[C@@H](N)[C@@H](O[C@H]3[C@H](O)[C@@H](O)[C@H](N)C[C@@H]3N)O[C@@H]2[C@@H]1O,inactive
11,CN1CCCC(CN2c3ccccc3Sc3ccccc32)C1 (stereo not given),inactive
12,COc1ccc(-c2noc(CC(=O)O)c2-c2ccc(OC)cc2)cc1,inactive
13,O=C(O)CCC/C=C\C[C@@H]1[C@@H](/C=C/[C@@H](O)COc2cccc(Cl)c2)[C@H](O)C[C@@H]1O,inactive
14,CCc1cn([C@H]2C[C@H](O)[C@@H](CO)O2)c(=O)[nH]c1=O,inactive
15,CN1CCN(C(c2ccccc2)c2ccc(Cl)cc2)CC1 (stereo not given),inactive
16,Cc1cccc(C)c1NC(=O)C1CCCCN1C (stereo not given),inactive
17,CCOC(=O)[C@H](CS)NCCN[C@@H](CS)C(=O)OCC,inactive
18,CC1=C(/C=C/C(C)=C/C=C/C(C)=C/C(=O)Oc2c(C)c(C)c3c(c2C)CC[C@@](C)(CCC[C@H](C)CCC[C@H](C)CCCC(C)C)O3)C(C)(C)CCC1,inactive
19,CCC(=O)OC(OP(=O)(CCCCc1ccccc1)CC(=O)N1C[C@H](C2CCCCC2)C[C@H]1C(=O)O)C(C)C (stereo not given in full),inactive
20,CCN1\C(=C/C=C/C=C/c2sc3ccccc3[n+]2CC)Sc2ccccc21,14.1 µM (active)

row,Compound,Potency
1,CC(C)OC(=O)Nc1ccc2nc(-c3cscn3)[nH]c2c1,inactive
2,CO/N=C(\C(=O)N[C@@H]1C(=O)N2C(C(=O)O)=C(CSC(=O)c3ccco3)CS[C@H]12)c1csc(N)n1,inactive
3,O=P(O)(O)OP(=O)(O)O,inactive
4,N#Cc1ccc2c(c1)N(CCCN1CCC(O)CC1)c1ccccc1S2,inactive
5,CN1c2c(nc(N)[nH]c2=O)NCC1CNc1ccc(C(=O)NC(CCC(=O)O)C(=O)O)cc1 (stereo not given),inactive
6,COC(=O)C(CN)c1c[nH]c2ccc(OC)cc12 (stereo not given),inactive
7,C=CC(C)(O)CC/C=C(\C)CCC=C(C)C (stereo not given),inactive
8,CC(CN(C)C)CN1c2ccccc2Sc2ccc(C(F)(F)F)cc21 (stereo not given),inactive
9,O=C(OCc1ccccc1)c1ccc(O)cc1,inactive
10,C=C1CC[C@H](O)CC1=C/C=C1\CCC[C@]2(C)[C@@H]([C@H](C)CC[C@@H](O)C(C)(C)O)CC[C@@H]12,inactive
11,CC(C)(C)NCC(O)c1ccc(O)c(CO)n1 (stereo not given),inactive
12,CCCC(=O)Nc1c(I)cc(I)c(CC(CC)C(=O)O)c1I (stereo not given),inactive
13,CC1CC(O)CC(C)(C)C1 (stereo not given),inactive
14,O=C(Nc1ccc(O)cc1)c1ccccc1O,inactive
15,CC(=O)Nc1c(I)c(C(=O)N[C@H]2C(O)O[C@H](CO)[C@@H](O)[C@@H]2O)c(I)c(N(C)C(C)=O)c1I (stereo not given in full),inactive
16,CCN(CC)CCC(=O)N1c2ccccc2Sc2ccc(Cl)cc21,inactive
17,NC(=S)N=Nc1ccc(NN=C(N)N)cc1,inactive
18,O=C1CC[C@@H](C(=O)N[C@H]2C[C@@H]2c2ccccc2)N1,inactive
19,CCCCCCCCCCCC(=O)OCC(O)CO (stereo not given),inactive
20,O=C1CCC(=O)N1CO,inactive
